{"source": "the supplement of paper PMC11732987", "about": "“Enantioselective OTUD7B fragment discovery through chemoproteomics screening and high-throughput optimisation” (Communications Chemistry, 2025)", "test_in_all_cases": "log2 ratio of Biotin-Ahx-Ub-VS probe labelling (fragment/DMSO); higher = less target engagement (more negative = stronger competition), active = hit call of the paper (q ≤ 0.05, log2 ratio ≤ -1)", "details_in_all_cases": "compound concentration: 200 uM; treatment time: 3 h", "key": {"[1]": {"molecular_target": "T1, OTUD6B (UniProt Q8N6M0)", "T1 sequence (whole entry)": "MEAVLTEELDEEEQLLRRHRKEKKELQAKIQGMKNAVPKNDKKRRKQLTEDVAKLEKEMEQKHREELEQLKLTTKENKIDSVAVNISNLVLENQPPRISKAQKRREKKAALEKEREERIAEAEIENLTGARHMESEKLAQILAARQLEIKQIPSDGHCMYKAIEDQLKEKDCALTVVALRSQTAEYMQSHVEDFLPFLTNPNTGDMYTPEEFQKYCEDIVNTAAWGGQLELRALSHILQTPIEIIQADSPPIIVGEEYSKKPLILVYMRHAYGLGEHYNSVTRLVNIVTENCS", "summary_of_the_method": "(§1)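 Fragment (200 µM) or vehicle was incubated for 3 h with triplicate HEK293T lysate samples of 495 µg, which were then treated with Biotin-Ahx-Ub-VS at 0.5 µM final for 1 h. Labelled DUBs were enriched on NeutrAvidin, digested with LysC and trypsin, and analysed by diaPASEF LC-MS/MS. Values are average log2 fragment/vehicle ratios from an unpaired t-test on global-median-normalised Spectronaut label-free quantities, using proteins with ≥2 unique peptides.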"}, "[2]": {"molecular_target": "T2, OTUD7B (UniProt Q6GQQ9)", "T2 sequence (whole entry)": "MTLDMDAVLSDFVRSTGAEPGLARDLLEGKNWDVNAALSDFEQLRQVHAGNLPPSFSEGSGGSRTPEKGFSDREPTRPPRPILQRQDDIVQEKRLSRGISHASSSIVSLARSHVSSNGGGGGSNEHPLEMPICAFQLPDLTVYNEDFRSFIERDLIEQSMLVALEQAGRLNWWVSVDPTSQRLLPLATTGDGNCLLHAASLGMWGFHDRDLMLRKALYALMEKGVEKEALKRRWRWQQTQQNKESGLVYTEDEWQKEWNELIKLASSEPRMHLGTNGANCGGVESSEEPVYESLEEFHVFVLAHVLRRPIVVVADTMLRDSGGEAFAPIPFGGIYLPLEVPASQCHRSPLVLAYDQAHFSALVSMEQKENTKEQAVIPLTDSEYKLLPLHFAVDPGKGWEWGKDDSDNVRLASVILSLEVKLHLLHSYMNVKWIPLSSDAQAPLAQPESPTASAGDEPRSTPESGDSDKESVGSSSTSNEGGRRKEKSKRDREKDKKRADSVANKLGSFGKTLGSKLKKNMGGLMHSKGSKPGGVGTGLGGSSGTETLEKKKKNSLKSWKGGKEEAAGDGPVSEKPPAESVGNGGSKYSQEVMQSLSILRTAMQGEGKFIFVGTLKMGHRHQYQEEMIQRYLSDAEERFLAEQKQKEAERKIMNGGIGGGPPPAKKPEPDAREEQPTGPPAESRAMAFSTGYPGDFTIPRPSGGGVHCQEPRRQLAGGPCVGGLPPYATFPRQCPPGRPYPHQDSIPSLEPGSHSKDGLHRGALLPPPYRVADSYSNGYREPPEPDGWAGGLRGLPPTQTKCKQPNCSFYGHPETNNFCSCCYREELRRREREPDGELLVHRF", "summary_of_the_method": "as §1"}, "[3]": {"molecular_target": "PRPF8 (UniProt Q6P2Q9)", "summary_of_the_method": "as §1"}, "[4]": {"molecular_target": "T3, PSMD7 (UniProt P51665)", "T3 sequence (whole entry)": "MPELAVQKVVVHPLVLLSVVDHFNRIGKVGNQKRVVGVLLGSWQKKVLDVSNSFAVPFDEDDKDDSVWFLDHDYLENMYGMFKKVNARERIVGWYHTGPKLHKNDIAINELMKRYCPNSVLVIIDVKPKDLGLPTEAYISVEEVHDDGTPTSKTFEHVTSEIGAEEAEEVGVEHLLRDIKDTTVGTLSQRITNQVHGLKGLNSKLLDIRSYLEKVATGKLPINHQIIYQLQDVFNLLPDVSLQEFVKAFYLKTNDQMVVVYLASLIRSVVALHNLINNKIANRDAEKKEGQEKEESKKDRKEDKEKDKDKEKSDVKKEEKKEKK", "summary_of_the_method": "as §1"}, "[5]": {"molecular_target": "UCHL1 (UniProt P09936)", "sequence (P09936 whole entry, looked up)": "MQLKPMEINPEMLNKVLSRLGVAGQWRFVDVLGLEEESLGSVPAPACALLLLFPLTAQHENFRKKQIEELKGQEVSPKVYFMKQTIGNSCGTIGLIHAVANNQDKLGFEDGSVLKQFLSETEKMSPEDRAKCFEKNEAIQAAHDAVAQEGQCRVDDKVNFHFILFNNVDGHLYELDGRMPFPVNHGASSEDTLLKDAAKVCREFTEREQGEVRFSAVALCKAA", "summary_of_the_method": "as §1"}, "[6]": {"molecular_target": "T4, UCHL3 (UniProt P15374)", "T4 sequence (whole entry)": "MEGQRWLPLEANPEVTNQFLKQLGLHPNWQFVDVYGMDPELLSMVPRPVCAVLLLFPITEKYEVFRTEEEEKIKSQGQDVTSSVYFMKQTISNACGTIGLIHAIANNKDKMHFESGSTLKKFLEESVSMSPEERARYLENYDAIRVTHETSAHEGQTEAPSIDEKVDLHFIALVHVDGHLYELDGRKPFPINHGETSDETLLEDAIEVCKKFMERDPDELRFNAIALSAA", "summary_of_the_method": "as §1"}, "[7]": {"molecular_target": "T5, UCHL5 (UniProt Q9Y5K5)", "T5 sequence (whole entry)": "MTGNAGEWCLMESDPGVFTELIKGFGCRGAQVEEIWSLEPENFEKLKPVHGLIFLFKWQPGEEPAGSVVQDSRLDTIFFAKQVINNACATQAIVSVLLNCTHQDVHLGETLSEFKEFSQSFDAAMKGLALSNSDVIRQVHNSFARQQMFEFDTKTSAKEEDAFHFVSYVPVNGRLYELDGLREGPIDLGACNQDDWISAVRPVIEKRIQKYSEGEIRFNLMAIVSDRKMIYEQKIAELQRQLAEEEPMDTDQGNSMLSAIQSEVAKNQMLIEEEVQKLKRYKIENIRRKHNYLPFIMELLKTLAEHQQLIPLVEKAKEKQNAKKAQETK", "summary_of_the_method": "as §1"}, "[8]": {"molecular_target": "USP10 (UniProt Q14694)", "sequence (Q14694 whole entry)": "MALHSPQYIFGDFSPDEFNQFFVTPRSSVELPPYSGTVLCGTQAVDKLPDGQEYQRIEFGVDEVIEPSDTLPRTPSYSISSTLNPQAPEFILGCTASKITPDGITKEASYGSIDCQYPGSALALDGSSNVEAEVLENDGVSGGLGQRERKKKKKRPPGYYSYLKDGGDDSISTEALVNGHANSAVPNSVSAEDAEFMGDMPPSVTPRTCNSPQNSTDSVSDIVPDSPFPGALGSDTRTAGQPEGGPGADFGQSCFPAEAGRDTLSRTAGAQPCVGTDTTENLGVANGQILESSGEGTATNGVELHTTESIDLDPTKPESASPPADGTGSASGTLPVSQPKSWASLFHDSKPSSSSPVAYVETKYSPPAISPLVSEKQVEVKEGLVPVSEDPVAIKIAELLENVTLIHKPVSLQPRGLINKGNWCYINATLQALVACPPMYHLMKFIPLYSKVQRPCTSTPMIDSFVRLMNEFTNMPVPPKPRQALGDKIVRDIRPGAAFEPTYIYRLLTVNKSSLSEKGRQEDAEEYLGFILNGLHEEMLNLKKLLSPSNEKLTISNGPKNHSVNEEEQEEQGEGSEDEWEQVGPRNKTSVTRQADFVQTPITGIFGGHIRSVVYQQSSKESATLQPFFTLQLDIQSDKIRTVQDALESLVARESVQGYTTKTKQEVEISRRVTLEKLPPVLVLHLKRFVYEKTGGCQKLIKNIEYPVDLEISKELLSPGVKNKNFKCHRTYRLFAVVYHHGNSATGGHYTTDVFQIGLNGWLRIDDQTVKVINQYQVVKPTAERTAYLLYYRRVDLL", "summary_of_the_method": "as §1"}, "[9]": {"molecular_target": "T6, USP15 (UniProt Q9Y4E8)", "T6 sequence (whole entry)": "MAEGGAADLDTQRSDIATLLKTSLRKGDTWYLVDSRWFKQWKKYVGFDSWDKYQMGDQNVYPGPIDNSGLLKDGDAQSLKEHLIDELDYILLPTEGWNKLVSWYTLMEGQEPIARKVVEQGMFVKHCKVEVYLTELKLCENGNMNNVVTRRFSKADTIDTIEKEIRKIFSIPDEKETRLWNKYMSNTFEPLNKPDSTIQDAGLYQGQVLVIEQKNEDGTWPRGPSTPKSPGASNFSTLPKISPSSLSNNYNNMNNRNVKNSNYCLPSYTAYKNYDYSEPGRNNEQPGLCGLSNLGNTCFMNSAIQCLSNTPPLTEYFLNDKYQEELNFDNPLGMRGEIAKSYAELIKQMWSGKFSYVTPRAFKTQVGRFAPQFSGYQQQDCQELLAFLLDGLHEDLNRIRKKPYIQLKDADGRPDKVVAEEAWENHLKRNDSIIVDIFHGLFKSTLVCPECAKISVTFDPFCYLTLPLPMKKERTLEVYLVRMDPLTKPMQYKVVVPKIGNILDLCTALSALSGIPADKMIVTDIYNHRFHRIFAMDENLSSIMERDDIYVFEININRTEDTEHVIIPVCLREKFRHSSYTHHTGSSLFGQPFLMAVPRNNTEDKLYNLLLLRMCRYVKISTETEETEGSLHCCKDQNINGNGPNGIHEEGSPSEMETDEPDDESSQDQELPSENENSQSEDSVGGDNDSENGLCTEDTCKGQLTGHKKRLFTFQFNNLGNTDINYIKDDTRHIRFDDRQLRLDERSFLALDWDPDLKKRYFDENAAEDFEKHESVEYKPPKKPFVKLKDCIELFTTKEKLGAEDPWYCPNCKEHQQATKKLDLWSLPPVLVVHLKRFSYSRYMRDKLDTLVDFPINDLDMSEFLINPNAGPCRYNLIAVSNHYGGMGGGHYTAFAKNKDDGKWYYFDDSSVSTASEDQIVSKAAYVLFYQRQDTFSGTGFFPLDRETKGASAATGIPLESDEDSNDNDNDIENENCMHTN", "summary_of_the_method": "as §1"}, "[10]": {"molecular_target": "USP16 (UniProt Q9Y5T5)", "sequence (Q9Y5T5 whole entry, looked up)": "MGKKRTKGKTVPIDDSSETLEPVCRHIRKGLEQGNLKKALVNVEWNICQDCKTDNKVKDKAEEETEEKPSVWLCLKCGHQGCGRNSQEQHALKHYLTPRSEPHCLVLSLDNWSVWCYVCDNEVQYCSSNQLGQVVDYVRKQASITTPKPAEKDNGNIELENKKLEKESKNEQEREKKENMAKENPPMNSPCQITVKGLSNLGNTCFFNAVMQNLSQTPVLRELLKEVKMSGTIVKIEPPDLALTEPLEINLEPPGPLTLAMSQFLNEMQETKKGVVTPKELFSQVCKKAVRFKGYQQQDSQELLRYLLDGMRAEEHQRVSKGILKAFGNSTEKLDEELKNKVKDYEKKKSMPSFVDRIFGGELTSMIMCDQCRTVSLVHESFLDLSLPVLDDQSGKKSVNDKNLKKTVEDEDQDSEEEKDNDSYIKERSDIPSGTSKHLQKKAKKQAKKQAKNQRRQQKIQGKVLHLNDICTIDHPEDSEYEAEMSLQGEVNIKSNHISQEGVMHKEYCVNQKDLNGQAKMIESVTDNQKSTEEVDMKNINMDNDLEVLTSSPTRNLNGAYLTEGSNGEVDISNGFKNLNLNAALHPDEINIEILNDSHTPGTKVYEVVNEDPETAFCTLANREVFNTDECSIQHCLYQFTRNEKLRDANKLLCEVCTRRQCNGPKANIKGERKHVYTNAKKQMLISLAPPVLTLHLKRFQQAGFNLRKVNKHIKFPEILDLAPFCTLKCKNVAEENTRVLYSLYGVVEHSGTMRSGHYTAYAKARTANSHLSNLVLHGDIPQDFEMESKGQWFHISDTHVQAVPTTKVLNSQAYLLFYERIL", "summary_of_the_method": "as §1"}}, "note": "A number with no mark means an inactive call."}
{"smiles": "COCC[C@@H](NC(=O)CCl)c1ccccc1", "values": [{"measurement": "log2 ratio of Biotin-Ahx-Ub-VS probe labelling", "setting": "[1]", "value": 0.0947}, {"measurement": "log2 ratio of Biotin-Ahx-Ub-VS probe labelling", "setting": "[2]", "value": -0.357}, {"measurement": "log2 ratio of Biotin-Ahx-Ub-VS probe labelling", "setting": "[3]", "value": -0.103}, {"measurement": "log2 ratio of Biotin-Ahx-Ub-VS probe labelling", "setting": "[4]", "value": -0.216}, {"measurement": "log2 ratio of Biotin-Ahx-Ub-VS probe labelling", "setting": "[5]", "value": "-1.4 (active)"}, {"measurement": "log2 ratio of Biotin-Ahx-Ub-VS probe labelling", "setting": "[6]", "value": 0.334}, {"measurement": "log2 ratio of Biotin-Ahx-Ub-VS probe labelling", "setting": "[7]", "value": -0.0927}, {"measurement": "log2 ratio of Biotin-Ahx-Ub-VS probe labelling", "setting": "[8]", "value": 0.0397}, {"measurement": "log2 ratio of Biotin-Ahx-Ub-VS probe labelling", "setting": "[9]", "value": -0.00696}, {"measurement": "log2 ratio of Biotin-Ahx-Ub-VS probe labelling", "setting": "[10]", "value": -0.303}]}
